Experimental data reported in PubChem BioAssay (EPA / NIEHS).
Records with an inconclusive call do not appear. Activity calls are given as the source filed them. How the source made its calls, unless noted: active means hit-call score of the fitted dose curve at least 0.9, where 1 is the maximum; inconclusive means response in the unintended direction; inactive means score below 0.9.

What was measured:
[1] = read-out: HMG-CoA synthase (HMGCS2), HMGCS2 (gene 3158); assay: CLD_HMGCS2_48hr: CellzDirect (CLD) Gene Expression Assay for HMG-CoA synthase (HMGCS2) at 48 hours (AID 2283711)
Outline: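 mRNA induction read by qNPA chemiluminescence, 48 h after dosing. Cultured primary human liver cells (two donor preparations) received fresh compound daily over two days against 0.2% DMSO vehicle; morphology-based cytotoxicity noted alongside.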

[2] = CEETOX_H295R_MTT_cell_viability: Viability Assessment in the CeeTox HT-H295R MTT Assay (AID 2283718; active means hit-call score of the fitted dose curve at least 0.9, where 1 is the maximum; inactive means score below 0.9)
Outline: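 H295R cells prestimulated 48 h with 10 uM forskolin, then exposed 48 h to test chemical (0.1% DMSO final). Viability by MTT (0.5 mg/ml, 4 h, 37 C), absorbance 570/650 nm; percent change versus DMSO, bidirectional fit.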

[3] = Tanguay_ZF_120hpf_ActivityScore_legacy: (Legacy) Oregon State University Tanguay Lab 120 Hour Post-fertilization zebrafish Assay Score for Activity (AID 2283742)
Outline: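 In this whole-embryo screen, dechorionated zebrafish were exposed from 6 hpf until 120 hpf at 28C under a 0.64% DMSO vehicle. Developmental malformations and death were recorded by brightfield microscopy as binary endpoints.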

[4] = tested on: Thyroperoxidase (TPO), gene 445522; assay: CCTE_Simmons_GUA_TPO: CCTE's Guaiacol Assay for Thyroperoxidase (TPO) Inhibition, Simmons Lab (AID 2283750)
Outline: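 Porcine thyroid microsomes (25 ug) in 200mM potassium phosphate, preincubated 30 s at 37C with compound (8 concentrations, 5 nM–87.5 uM) and 35mM guaiacol; 1mM H2O2 starts reaction. Absorbance change at 450nm over first 80 s; loss of signal versus DMSO, three replicates.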

[5] = target: Luciferin 4-monooxygenase (Photinus pyralis) (UniProt P08659); assay: CCTE_Simmons_QuantiLum_inhib_2: CCTE's Firefly Luciferase Inhibition Assay, Simmons Lab (AID 2283767);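 on AC50: potency for inhibitors that lower luciferase luminescence relative to DMSO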
Luciferin 4-monooxygenase (Photinus pyralis), sequence (P08659 whole entry, looked up): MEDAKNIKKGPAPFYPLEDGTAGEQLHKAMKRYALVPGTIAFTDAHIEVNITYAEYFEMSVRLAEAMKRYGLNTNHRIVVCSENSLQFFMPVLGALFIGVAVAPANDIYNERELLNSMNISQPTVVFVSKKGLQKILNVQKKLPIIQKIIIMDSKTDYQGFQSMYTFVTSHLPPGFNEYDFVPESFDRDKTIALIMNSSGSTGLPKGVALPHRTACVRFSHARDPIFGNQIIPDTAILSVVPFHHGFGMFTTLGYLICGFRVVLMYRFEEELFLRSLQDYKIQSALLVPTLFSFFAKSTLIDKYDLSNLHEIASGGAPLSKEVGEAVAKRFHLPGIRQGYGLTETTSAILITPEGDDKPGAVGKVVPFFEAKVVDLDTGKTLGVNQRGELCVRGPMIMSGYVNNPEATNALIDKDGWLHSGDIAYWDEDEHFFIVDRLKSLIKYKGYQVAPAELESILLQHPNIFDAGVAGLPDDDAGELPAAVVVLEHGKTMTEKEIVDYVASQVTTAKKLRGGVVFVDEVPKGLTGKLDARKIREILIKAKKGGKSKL
Outline: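 Eight test concentrations, 5 nM up to 87.5 uM final, preincubated 30min at 37C in the dark with purified luciferase (0.5% DMSO final). Detection reagent (150uM D-luciferin, 147uM dATP, 75uM CoA, pH 7.8) injected per well before kinetic luminescence read; three replicates.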

[6] = STM_H9_OrnithineISnorm_perc: Stemina devTOX quickPredict H9 human embryonic stem cell (hESC)-based Assay for Ornithine (ORN) Metabolite Biomarker, Normalized (AID 2283712; active means hit-call score of the fitted dose curve at least 0.9, where 1 is the maximum; inactive means score below 0.9;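 further: ornithine released into spent medium during last day measured by mass spectrometry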)
Outline: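 Ornithine in spent medium from the last 24 h of a 72 h exposure, deproteinised and quantified by UPLC-HRMS against an isotope-labelled internal standard, expressed relative to 0.1% DMSO. Pluripotent H9 cells; compound refreshed every 24 h.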

[7] = STM_H9_CystineISnorm_perc: Stemina devTOX quickPredict H9 human embryonic stem cell (hESC)-based Assay for Cystine (CYSS) Metabolite Biomarker, Normalized (AID 2283713; active means hit-call score of the fitted dose curve at least 0.9, where 1 is the maximum; inactive means score below 0.9)
Outline: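 Cystine in spent media from the last 24 h of a 72 h H9 hESC exposure (daily re-dosing), measured by UPLC-HRMS. Values normalized to isotopic internal standard, then to 0.1% DMSO; viability via CellTiter-Fluor.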

[8] = STM_H9_OrnCyssISnorm_ratio: Stemina devTOX quickPredict H9 human embryonic stem cell (hESC)-based Assay for Ornithine (ORN):Cystine (CYSS) Ratio (AID 2283714)
Outline: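 H9 hESC, 72h, q24h re-dose; last-day media → acetonitrile deproteinization → UPLC-HRMS. ORN:CYSS ratio from isotope-normalized EIC areas, vs 0.1% DMSO; MTX references on each plate.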

[9] = ArunA_CellTiter_hNC: Viability Assessment in the ArunA Biomedical's Oris Neural Crest (hNC) Cell Migration Assay (AID 2283752)
Outline: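 After a 72 h chemical exposure, viability of hNC cells is read with CellTiter Aqueous One and fitted as signal loss relative to DMSO. Cells were seeded at 60,000/well on Matrigel and cultured 16 h at 37 C beforehand.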

[10] = ArunA_CellTiter_hNP: Viability Assessment in the ArunA Biomedical's Oris Neural Crest (hNC) Cell Migration Assay (AID 2283753)
Outline: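 Viability read with CellTiter 96 Aqueous One after 72 h chemical exposure of human hNP1 neuroprogenitors, which were plated on Matrigel in LIF/bFGF medium 16 h beforehand. Endpoint fitted in positive direction relative to DMSO.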

[11] = ArunA_Migration_hNC: ArunA Biomedical's Oris Neural Crest (hNC) Cell Migration Assay (AID 2283755)
Outline: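 Calcein-AM fluorescence (ex494 nm/em 517 nm) in the stopper-defined detection zone quantifies migration of hNC cells after 72 h chemical exposure; 60,000 cells/well plated on Matrigel with LIF and bFGF, 16 h pre-incubation. DMSO baseline.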

[12] = ArunA_NOG_NeuriteLength: ArunA Biomedical's Neurite Outgrowth (NOG) Assay for Neurite Length (AID 2283757)
Outline: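 Total neurite length per neuron, from traced βIII-tubulin-labelled processes longer than 10 um on viable Hoechst-gated cells, was scored as decrease from DMSO. Cells were hESC (H9)-derived neurons given 48 h chemical exposure immediately after seeding.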

[13] = tested on: chicken Androgen Receptor (AR), gene 422165; assay: ATG_chAR_XSP1: Attagene TRANS-FACTORIAL Multi-Species (XSP1) HepG2 Assay for chicken Androgen Receptor (AR) (AID 2283768)
Outline: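 Reporter mRNA read by RT-PCR with fluorescent labelling and capillary electrophoresis 24 h after chemical dosing of transiently transfected HepG2 cells. Chicken AR-Gal4 chimera, partially stimulated with 3 nM 6-alpha-fluorotestosterone; activity fitted upward relative to DMSO.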

[14] = target: zebrafish Estrogen Receptor (ESR1), esr1 (gene 259252) (UniProt P57717); assay: ATG_zfER1_XSP1: Attagene TRANS-FACTORIAL Multi-Species (XSP1) HepG2 Assay for zebrafish Estrogen Receptor (ESR1) (AID 2283772)
zebrafish Estrogen Receptor (ESR1), esr1 (gene 259252), sequence (P57717 whole entry, looked up, the tested form may be a part): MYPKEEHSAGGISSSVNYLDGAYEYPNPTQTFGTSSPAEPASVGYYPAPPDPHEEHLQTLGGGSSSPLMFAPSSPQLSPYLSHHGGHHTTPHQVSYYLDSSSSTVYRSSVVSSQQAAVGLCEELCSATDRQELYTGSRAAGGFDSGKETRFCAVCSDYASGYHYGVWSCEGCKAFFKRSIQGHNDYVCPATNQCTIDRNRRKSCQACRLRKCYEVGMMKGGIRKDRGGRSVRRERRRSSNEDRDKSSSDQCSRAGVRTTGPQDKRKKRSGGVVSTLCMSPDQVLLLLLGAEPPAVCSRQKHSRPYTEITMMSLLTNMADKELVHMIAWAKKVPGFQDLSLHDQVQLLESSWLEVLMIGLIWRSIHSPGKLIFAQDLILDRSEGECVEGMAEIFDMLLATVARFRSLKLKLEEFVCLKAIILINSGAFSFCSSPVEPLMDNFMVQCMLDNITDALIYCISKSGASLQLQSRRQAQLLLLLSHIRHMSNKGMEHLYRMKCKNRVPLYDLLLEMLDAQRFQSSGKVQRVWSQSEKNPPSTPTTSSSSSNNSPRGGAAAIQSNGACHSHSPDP
Outline: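 HepG2 cells were transiently transfected with multiplexed GAL4-UAS reporter units driven by chimeric NR-GAL4 proteins, dosed for 24 h with 3 nM 6-alpha-fluorotestosterone present, and reporter mRNA quantified by RT-PCR and capillary electrophoresis versus DMSO.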

[15] = tested on: zebrafish Estrogen Receptor (ESR2B), gene 317733; assay: ATG_zfER2b_XSP1: Attagene TRANS-FACTORIAL Multi-Species (XSP1) HepG2 Assay for zebrafish Estrogen Receptor (ESR2B) (AID 2283773)
Outline: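 Human hepatoma HepG2, transiently transfected with multi-reporter units; exogenous zebrafish ESR2B-Gal4 activity measured. Exposure 24 h alongside 3 nM 6-alpha-fluorotestosterone to partly stimulate AR.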

[16] = tested on: frog Estrogen Receptor (ESR2), gene 100174814; assay: ATG_frER2_XSP1: Attagene TRANS-FACTORIAL Multi-Species (XSP1) HepG2 Assay for frog Estrogen Receptor (ESR2) (AID 2283774)
Outline: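 Multiplexed TRANS-format reporter assay in human hepatoma HepG2: chimeric nuclear receptor-Gal4 activity reported as mRNA induction at 24 h, detected by fluorescent RT-PCR products on capillary electrophoresis and fitted upward from DMSO baseline.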

Measured: AC50

COC(=O)NC(=S)Nc1ccccc1NC(=S)NC(=O)OC
active: [4] 49.6 µM
inactive: [1] | [2] | [3] | [5]

CC(C)N1C(=O)c2ccccc2NS1(=O)=O
inactive: [1] | [3]

COc1cc(OC)nc(NC(=O)NS(=O)(=O)c2ncccc2OCC(F)(F)F)n1
inactive: [1] | [6] | [7] | [3]

CS(=O)(=O)c1ccc(C(=O)C2C(=O)CCCC2=O)c([N+](=O)[O-])c1
inactive: [1] | [6] | [7] | [8] | [3] | [5]

CCOc1nc(C(Cl)(Cl)Cl)ns1
inactive: [1] | [7] | [2] | [3] | [5]
active: [6] 0.11 µM | [8] 9.92 µM

COCc1cnc(C2=NC(C)(C(C)C)C(=O)N2)c(C(=O)O)c1 (stereo not given)
inactive: [6] | [7] | [8] | [2] | [3] | [9] | [10] | [11] | [12]

CCOc1nc(F)cc2nc(S(=O)(=O)Nc3c(Cl)cccc3Cl)nn12
inactive: [1] | [3] | [5]
active: [6] 0.007 µM | [7] 0.0249 µM | [4] 55 µM

N#CN=C1SCCN1Cc1ccc(Cl)nc1
inactive: [6] | [7] | [8] | [2] | [3]

CC(C)Nc1nc(Cl)nc(NC(C)C)n1
active: [6] 0.0393 µM | [7] 5.93 µM | [8] 5.16 µM
inactive: [2] | [3]

COCC(=O)N(c1c(C)cccc1C)C(C)C(=O)OC (stereo not given)
inactive: [1] | [2] | [3]

CC1(C)C(C(=O)OC(C#N)c2cccc(Oc3ccccc3)c2)C1(C)C (stereo not given)
inactive: [1] | [3]

Cc1c(COC(=O)[C@@H]2[C@H](/C=C(\Cl)C(F)(F)F)C2(C)C)cccc1-c1ccccc1
inactive: [1] | [2] | [3] | [13] | [14]
active: [15] 69.1 µM | [16] 100 µM

CNC(=O)N(C)c1nnc(C(C)(C)C)s1
inactive: [1] | [3]

COC(=O)NS(=O)(=O)c1ccc(N)cc1
inactive: [1] | [3]
active: [4] 136 µM | [5] 0.149 µM

CCOC(=O)C(C)OC(=O)c1cc(Oc2ccc(C(F)(F)F)cc2Cl)ccc1[N+](=O)[O-] (stereo not given)
inactive: [2] | [3]
active: [1] 0.241 µM
